Four compounds from PubChem BioAssay can be followed below.

The source made the active and inactive calls. Unless noted, the rule behind the calls is not given here.

For assay [1], the system named is Wnt5a (protein binding on small-molecule microarray). Kind of assay: Wnt5a binders on small-molecule microarray, primary screen, biophysical, 635/667 nm fluorescence (AID 1142).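 Note: fluorescence read at 667 nm with signal to noise per printed feature.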 Conditions: 635 nm fluorescence, higher = more signal.
Assay [2] is described as follows: cell viability in Huh7 cells, primary screen, cytotoxicity control for HCV replication inhibitor project, CellTiter-Glo luminescence, basal, 48 h (AID 1143).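 Note: Huh7 hepatoma cells carrying a hepatitis C replication reporter with no stimulus; test concentration not given here.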 Conditions: Huh7 HCV replicon, higher = more signal, called active from +8 up or from −8 down.
A short description of assay [3]: P. aeruginosa biofilm formation inhibitors, primary screen, PAO1 strain, BacTiter-Glo luminescence, LB-PBS (AID 1144). Conditions: 12 h, higher = more signal.
A short description of assay [4]: CREB reporter modulators without forskolin, primary screen, cell-based, PC12, CRE-LacZ reporter, unstimulated (AID 1145). Conditions: no forskolin, luminescence, 4.5 h, higher = more signal, called active from +8 up or from −8 down.
Assay [5] can be described thus: CREB reporter modulators under forskolin, primary screen, cell-based, PC12, CRE-LacZ reporter, forskolin-stimulated (AID 1146).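 Note: PC12 cells with 6xCRE LacZ reporter stimulated by forskolin 10 µM; beta-galactosidase reporter signal reflecting CREB driven transcription.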 Conditions: luminescence, 4.5 h, higher = more signal, called active from +8 up or from −8 down.
Assay [6] deals with Streptavidin (Streptomyces avidinii) (UniProt P22629). In words: streptavidin binders on small-molecule microarray, primary screen, artefact control for SMM compound annotation, biophysical, 635/667 nm fluorescence (AID 1147).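 Note: signal reflects streptavidin binding to arrayed compounds as a control protein.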 Conditions: streptavidin binding, higher = more signal.
Streptavidin (Streptomyces avidinii), sequence (P22629 whole entry, looked up): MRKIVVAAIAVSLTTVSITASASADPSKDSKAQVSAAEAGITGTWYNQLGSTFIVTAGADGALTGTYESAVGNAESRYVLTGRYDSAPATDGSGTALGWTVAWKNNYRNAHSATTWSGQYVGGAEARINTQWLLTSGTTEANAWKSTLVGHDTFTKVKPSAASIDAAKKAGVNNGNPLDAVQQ
The nature of assay [7]: small-molecule binders of probe aInhba, primary screen, biochemical, small-molecule microarray, 635/667 nm fluorescence (AID 1148).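 Note: score merges 667nm spot fluorescence with signal-to-noise for antibody binding to printed compounds.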 Conditions: higher = more signal.
Assay [8] concerns the target Torsin-1A (Homo sapiens) (UniProt O14656). Kind of assay: torsin A binders from cell lysate, primary screen, small-molecule microarray, wild-type, 635/667 nm (AID 1149). Conditions: COS7 hTOR1A-WT lysate, 635 nm fluorescence, higher = more signal.
The target is the same in assay [9]. In words: small-molecule binders of mutant TOR1A in lysate, primary screen, cell lysate, small-molecule microarray, COS7 lysate, 635/667 nm fluorescence (AID 1150).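 Note: score pools 667 nm emission and signal to noise measuring lysate protein binding.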 Conditions: COS7 hTOR1A mutant lysate, 635 nm fluorescence, higher = more signal.
In assay [10] the test system is Sonic hedgehog protein (Shh). Kind of assay: small-molecule binders of Shh protein, primary screen, biochemical, small-molecule microarray, 635/667 nm fluorescence (AID 1151).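 Note: Shh protein binding to compounds spotted on small-molecule microarray slides; score combines spot fluorescence intensity with signal-to-noise across triplicate slides.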 Conditions: small-molecule microarray binding, 635 nm fluorescence; higher = more signal.
Assay [11] can be described thus: E. coli DRC41 culture turbidity changes, primary screen, E. coli filamentation inducer project, strain DRC41, OD650, 48 h (AID 1152).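 Note: E. coli MC1000 strain DRC41 lacking acrAB efflux pump and sulA.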 Conditions: E. coli DRC41 (acrAB sulA), higher = more signal, called active from +8 up or from −8 down.
A short description of assay [12]: small-molecule binders of probe aLefty1, primary screen, biochemical, small-molecule microarray, 635/667 nm fluorescence (AID 1153).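 Note: score merges spot fluorescence with signal-to-noise ratio from the scanned slide images.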 Conditions: higher = more signal.
Assay [13] in a line: PSAC antagonists in infected red cells, primary screen, cell-based, P. falciparum Indochina, OD700, 1 h (AID 1154). Conditions: P. falciparum Indochina infected RBC osmotic lysis, higher = more signal, called active from +8 up or from −8 down.
Assay [14] is described as follows: PSAC antagonists in infected red cells, primary screen, cell-based, P. falciparum Indochina, OD700, 2 h (AID 1155).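 Note: lysis reports solute entry through the parasite surface anion channel PSAC; channel blockers reduce lysis of infected cells.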 Conditions: P. falciparum Indochina infected erythrocytes, osmotic lysis OD700; higher = more signal, called active from +8 up or from −8 down.
Assay [15] is described as follows: osmotic lysis modulators in infected erythrocytes, primary screen, PSAC antagonist project, cell-based, P. falciparum Indochina, OD700, 3 h (AID 1156). Conditions: higher = more signal, called active from +8 up or from −8 down.
A short description of assay [16]: PSAC antagonists in infected red cells, primary screen, cell-based, P. falciparum Indochina, OD700, 18 h (AID 1157). Conditions: P. falciparum Indochina infected erythrocytes, osmotic lysis OD700, 18 h; higher = more signal, called active from +8 up or from −8 down.
A short description of assay [17]: modulators of S6 phosphorylation in cells, primary screen, cell-based, A549, cytoblot, luminescence, serum-stimulated (AID 1158).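 Note: serum-stimulated A549 lung adenocarcinoma cells; signal is phosphorylated S6 detected by cytoblot immunostaining with HRP secondary.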 Conditions: A549 phospho-S6 cytoblot, 5 h, higher = more signal.
Assay [18] has as its target NADPH oxidase 2 (Homo sapiens) (UniProt P04839). In words: NOX2-dependent H2O2 signal modulators, primary screen, NOX inhibitor project, cell-based, HEK293-NOX2, PMA-stimulated, Amplex Red fluorescence (AID 1159). Note: test concentration not given here. Conditions: 45 min, higher = more signal, called active from +8 up or from −8 down.
In assay [19] the target is NADPH oxidase 4 (Homo sapiens) (UniProt Q9NPH5). Kind of assay: NOX4-dependent H2O2 signal modulators, primary screen, NOX inhibitor project, cell-based, HEK293-NOX4, tetracycline-induced, Amplex Red fluorescence (AID 1160). Conditions: 45 min, higher = more signal, called active from +8 up or from −8 down.
NADPH oxidase 4 (Homo sapiens), sequence (Q9NPH5 whole entry, looked up): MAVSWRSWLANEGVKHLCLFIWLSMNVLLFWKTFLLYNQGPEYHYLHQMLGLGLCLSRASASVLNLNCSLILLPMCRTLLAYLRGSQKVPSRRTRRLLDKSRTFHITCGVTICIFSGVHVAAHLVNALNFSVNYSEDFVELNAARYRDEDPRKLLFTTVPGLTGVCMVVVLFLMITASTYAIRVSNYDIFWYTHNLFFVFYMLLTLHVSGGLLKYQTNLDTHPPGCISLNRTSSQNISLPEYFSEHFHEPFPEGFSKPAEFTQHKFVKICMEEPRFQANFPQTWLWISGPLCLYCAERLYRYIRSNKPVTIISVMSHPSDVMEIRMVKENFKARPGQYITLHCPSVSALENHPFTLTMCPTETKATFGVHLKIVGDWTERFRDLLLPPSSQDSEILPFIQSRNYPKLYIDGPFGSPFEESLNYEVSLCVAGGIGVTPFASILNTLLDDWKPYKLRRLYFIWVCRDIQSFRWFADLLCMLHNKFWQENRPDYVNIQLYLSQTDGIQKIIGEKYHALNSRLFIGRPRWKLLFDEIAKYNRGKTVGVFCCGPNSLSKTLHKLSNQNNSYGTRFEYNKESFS
In assay [20] the target is NADPH oxidase 5 (Homo sapiens) (UniProt Q96PH1). In words: NOX5-dependent H2O2 signal modulators, primary screen, NOX inhibitor project, cell-based, HEK293-NOX5, Amplex Red fluorescence (AID 1161). Conditions: HEK293-NOX5, ionomycin, 45 min, higher = more signal.
NADPH oxidase 5 (Homo sapiens), sequence (Q96PH1 whole entry, looked up): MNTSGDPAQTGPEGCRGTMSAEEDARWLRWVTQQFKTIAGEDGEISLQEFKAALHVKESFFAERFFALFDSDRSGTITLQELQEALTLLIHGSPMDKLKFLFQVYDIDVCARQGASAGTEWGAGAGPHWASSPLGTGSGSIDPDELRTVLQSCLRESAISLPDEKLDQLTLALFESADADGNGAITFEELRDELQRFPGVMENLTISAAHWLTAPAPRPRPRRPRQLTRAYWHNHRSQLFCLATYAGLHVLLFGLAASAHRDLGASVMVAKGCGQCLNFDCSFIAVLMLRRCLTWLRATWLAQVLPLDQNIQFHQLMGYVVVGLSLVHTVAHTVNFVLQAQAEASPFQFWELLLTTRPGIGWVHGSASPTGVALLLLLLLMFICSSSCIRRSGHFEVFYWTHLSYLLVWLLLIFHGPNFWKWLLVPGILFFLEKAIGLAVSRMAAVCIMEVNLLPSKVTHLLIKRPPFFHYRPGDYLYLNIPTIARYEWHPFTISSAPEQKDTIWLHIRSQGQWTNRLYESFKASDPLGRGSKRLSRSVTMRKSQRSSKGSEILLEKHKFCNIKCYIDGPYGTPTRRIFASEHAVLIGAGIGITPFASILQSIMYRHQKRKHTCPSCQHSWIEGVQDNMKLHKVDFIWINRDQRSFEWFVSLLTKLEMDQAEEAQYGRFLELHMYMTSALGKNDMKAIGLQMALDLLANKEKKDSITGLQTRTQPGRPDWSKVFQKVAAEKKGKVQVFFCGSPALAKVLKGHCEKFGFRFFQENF

Torsin-1A (Homo sapiens), sequence (O14656 whole entry, looked up): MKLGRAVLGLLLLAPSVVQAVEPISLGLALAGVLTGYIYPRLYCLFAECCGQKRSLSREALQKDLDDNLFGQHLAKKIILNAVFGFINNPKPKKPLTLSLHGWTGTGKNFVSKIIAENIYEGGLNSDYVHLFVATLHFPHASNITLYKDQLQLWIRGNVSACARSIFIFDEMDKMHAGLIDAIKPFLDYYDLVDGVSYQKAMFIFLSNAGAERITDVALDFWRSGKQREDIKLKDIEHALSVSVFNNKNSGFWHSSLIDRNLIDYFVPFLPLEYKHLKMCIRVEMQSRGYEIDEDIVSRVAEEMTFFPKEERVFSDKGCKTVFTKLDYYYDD
NADPH oxidase 2 (Homo sapiens), sequence (P04839 whole entry, looked up): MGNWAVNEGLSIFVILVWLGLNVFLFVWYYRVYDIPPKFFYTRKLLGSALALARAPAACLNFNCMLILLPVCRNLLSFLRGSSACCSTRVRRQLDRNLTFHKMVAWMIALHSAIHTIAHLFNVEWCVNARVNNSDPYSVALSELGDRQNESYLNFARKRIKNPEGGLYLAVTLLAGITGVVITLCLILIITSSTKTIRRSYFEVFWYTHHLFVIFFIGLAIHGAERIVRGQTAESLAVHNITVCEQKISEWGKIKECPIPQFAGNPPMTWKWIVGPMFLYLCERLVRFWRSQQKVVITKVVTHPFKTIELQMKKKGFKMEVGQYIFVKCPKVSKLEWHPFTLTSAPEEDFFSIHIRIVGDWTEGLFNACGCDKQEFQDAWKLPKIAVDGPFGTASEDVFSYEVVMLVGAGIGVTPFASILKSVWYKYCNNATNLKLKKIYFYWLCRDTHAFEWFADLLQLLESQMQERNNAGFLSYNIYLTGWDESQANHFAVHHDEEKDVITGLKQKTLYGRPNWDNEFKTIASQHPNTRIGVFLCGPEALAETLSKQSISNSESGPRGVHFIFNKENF

Consider `CC(C)N1C(=O)[C@@]2(Cc3ccccc31)c1ccccc1C(=O)N(Cc1ccccc1C(F)(F)F)[C@H]2c1ccc(CO)cc1`, for which the composite z-score is 0.15 in [1]; -0.0569 in assay [6]; 0.46 in assay [7]; -0.375 with Torsin-1A (Homo sapiens) [8]; -0.139 with Torsin-1A (Homo sapiens) [9]; 0.376 in assay [10]. Further, the composite z-score in [12] is -0.853. Further, the z-score in [2] is -0.222 (inactive); in assay [3] it was -0.121 (inactive); in [4] it was 0.155 (inactive); in assay [5], 0.176 (inactive); in assay [11] it was -0.49 (inactive); in assay [13] it was 0.382 (inactive). The z-score in assay [14] is 0.596 (inactive); in assay [15] it was 0.238 (inactive); in assay [16], 0.501 (inactive); in assay [17], -0.0346; in assay [18] it was 0.449 (inactive); in assay [19] it was -1.18 (inactive). For the same compound, the z-score in [20] is 0.56.
For `[N-]=[N+]=NCc1ccccc1C[C@]1(C(=O)N2CCCCC2)COC(c2ccc(OCCCO)cc2)=N1`, the composite z-score in [1] is 0.114; in [6], 0.997; in assay [7], -0.441; in the assay with Torsin-1A (Homo sapiens) [8], 0.555; in the assay with Torsin-1A (Homo sapiens) [9], 0.278; in assay [10] it was 0.349. Also, the composite z-score in [12] was -0.543. Besides, the z-score is -4.72 (inactive) in assay [2]; -0.919 (inactive) in assay [3]; 1.93 (inactive) in [4]; 1.43 (inactive) in assay [5]; 2.89 (inactive) in [11]; 29.2 (active) in assay [13]. Moreover, the z-score in assay [14] was 19.5 (active); in assay [15] it was 4.13 (inactive); in assay [16] it was 2.11 (inactive); in assay [17], -0.305; in assay [18], -1.66 (inactive); in assay [19], 0.0299 (inactive). Further, the z-score in assay [20] is -1.38.
For the compound `CC(CO)N1C(=O)[C@@H]2[C@H]3C(=O)OCC=C[C@H]3OC23C=CCN(c2ccc4ccccc4c2)C(=O)[C@@H]13` (stereo not given in full), the composite z-score in assay [1] was -1.02; in [6], -1.06; in [7], -0.128; with Torsin-1A (Homo sapiens) [8], -2.15; in the assay with Torsin-1A (Homo sapiens) [9], -1.05; in assay [10], -1.19. For the same compound, the composite z-score in assay [12] turned out to be 0.0927. Besides, the z-score in assay [2] is 0.417 (inactive); in [3], 1.19 (inactive); in assay [4] it was 0.862 (inactive); in assay [5], -0.702 (inactive); in [11] it was -0.855 (inactive); in assay [13], 0.201 (inactive). Further, the z-score in [14] was 0.0537 (inactive); in assay [15] it was 0.162 (inactive); in assay [16], -0.0627 (inactive); in assay [17], -0.409; in [18], 0.405 (inactive); in assay [19] it was 0.512 (inactive). The compound further returned a z-score in assay [20] of 1.79.
Turning to `COCCOC(=O)N1C(=O)[C@@]2(c3cc(C#CCC(C(=O)OC)C(=O)OC)ccc31)[C@H](C(N)=O)[C@H]1C(=O)O[C@H](c3ccccc3)[C@H](c3ccccc3)N1[C@@H]2c1ccccc1OCCO`, the composite z-score in assay [1] is -0.0211; in assay [6] it was 1.09; in assay [7], -0.0259; in the assay with Torsin-1A (Homo sapiens) [8], 0.0139; in the assay with Torsin-1A (Homo sapiens) [9], 0.212; in assay [10], 1.9. The composite z-score in assay [12] is -0.189. The z-score in assay [2] is -6.46 (inactive); in [3] it was -2.59 (inactive); in assay [4] it was -1.84 (inactive); in assay [5] it was -2.42 (inactive); in [11], 1.08 (inactive); in [13], 8.08 (active). Moreover, the z-score in assay [14] is 2.37 (inactive); in [15], 2.67 (inactive); in assay [16], 1.05 (inactive); in [17] it was 4.47; in assay [18] it was 1.02 (inactive); in [19], 0.826 (inactive). The compound further returned a z-score in [20] of -1.13.
